Bioassay records from PubChem BioAssay.
Bcl-xL primary = blocks human Bcl-xL binding to Bim BH3 peptide. Q07817. inhibition, % at 10.9 µM. GST-Bcl-xL / FITC-Bim BH3 peptide fluorescence polarization. actives 0.7% (n = 320,000);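 active = inhibition above the mean of all tested compounds plus 3 SD, cutoff set per campaign, cut at about 30% in these data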;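 also: 0% = DMSO wells and 100% = unlabeled Bim-BH3 peptide competitor; inhibitors lower millipolarization by displacing the labeled peptide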
RTF Ca sens act = cardiac RTF calcium sensitization. P19429+P45379. IANBD-labeled TnC RTF fluorescence at EC20 calcium; 0% EC20 calcium, 100% full calcium. activation, % at 7.2 µM. actives 0.24% (n = 340,000);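 active = activation above the mean over all tested compounds plus 3 SD, cut at about 30% in these data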;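 also: rise in fluorescence read as greater calcium sensitivity of cardiac thin filaments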
GLD-1 RNA inh = GLD-1-TGE RNA interaction inhibition (C. elegans); Q17339; purified GLD-1 + fluorescein TGE RNA, fluorescence polarization; inhibition, % at 5.96 µM; actives 0.44% (n = 320,000);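 active = percent inhibition above a per-plate cutoff, the plate mean of test compounds plus 3 SD, cut at about 30% in these data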;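 also: 0% = DMSO wells with GLD-1 and probe and 100% = wells lacking GLD-1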
Target sequence (Q17339 whole entry, looked up): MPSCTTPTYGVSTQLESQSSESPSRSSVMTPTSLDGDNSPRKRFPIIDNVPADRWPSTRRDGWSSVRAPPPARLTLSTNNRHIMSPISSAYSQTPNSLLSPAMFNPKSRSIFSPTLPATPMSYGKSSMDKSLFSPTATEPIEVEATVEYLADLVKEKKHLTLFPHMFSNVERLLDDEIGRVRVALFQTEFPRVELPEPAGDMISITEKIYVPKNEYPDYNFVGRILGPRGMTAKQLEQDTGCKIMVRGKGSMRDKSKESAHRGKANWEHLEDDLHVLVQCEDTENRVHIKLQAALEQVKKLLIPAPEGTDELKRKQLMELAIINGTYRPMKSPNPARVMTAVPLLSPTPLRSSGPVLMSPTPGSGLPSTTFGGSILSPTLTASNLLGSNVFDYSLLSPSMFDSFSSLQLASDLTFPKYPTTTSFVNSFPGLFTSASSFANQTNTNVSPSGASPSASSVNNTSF
eLon inh = inhibits E. coli Lon protease; P0A9M0; inhibition, % at 7.94 µM; actives 0.42% (n = 360,000); purified E. coli Lon protease, fluorescence polarization; in the data active = inhibition above about 13%, passing the limit was not always enough;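 also: 0% = enzyme with probe and DMSO and 100% = no enzyme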
RTF Ca sens inh = cardiac RTF calcium desensitization. P19429+P45379. IANBD-labeled cardiac RTF, Ca2+ fluorescence. inhibition, % at 7.15 µM. actives 0.12% (n = 340,000). AID 493244;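 active = inhibition above the mean inhibition of all tested compounds plus 3 SD, cut at about 17% in these data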;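 also: assay run at fixed EC70 calcium of 1.6 mM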
GLD1 RNA confirm = GLD-1 TGE RNA interaction inhibition, confirmation. shares compounds with GLD-1 RNA inh. GLD-1/FL-TGE RNA fluorescence polarization, biochemical. inhibition, % at 5.96 µM. actives 10% (n = 550);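 active = average inhibition across triplicates above the hit cutoff set in the primary screen, cut at about 32% in these data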;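 also: 0% = GLD-1 with RNA probe and DMSO and 100% = wells lacking GLD-1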
An asterisk follows results filed as active; . = no result shown. Compounds with a hit are over-represented: about 1.2% of the library has one in this group of screens.

SMILES	Bcl-xL primary	RTF Ca sens act	GLD-1 RNA inh	eLon inh	RTF Ca sens inh	GLD1 RNA confirm
COc1cccc(NC(=O)C(Cc2ccccc2)NC(=O)C2CCC(C)CC2)c1 (stereo not given)	7	-2	-3	5	2	.
CN(CCO)c1nc(N)c2c(N)nc3c(c2c1C#N)CC(=O)N3C1CCCC1	26	.	-1	.	.	.
COc1ccc2nc(N3CCCCC3)c(C#N)cc2c1	32*	6	46*	-2	-11	65*
Cc1cc(/C=C(\C#N)c2nnc(N3CCOCC3)n2-c2ccccc2)c(C)n1-c1ccccc1	23	.	49*	.	.	5
O=C(O)c1cccc(N/N=C/c2ccc(OC(F)(F)F)cc2)c1	5	-2	-5	-4	1	.
Cc1nn2c(N)csc2nc1=O	57*	.	34*	.	.	20
O=C(CNC(=O)OCc1ccccc1)Oc1ccc2ccc(=O)oc2c1	5	-6	7	-6	0	.
Oc1cc(NCCc2cccnc2)cc2cccnc12	.	9	39*	6	-31	24
CCOC(=O)C1=C2NC(=O)c3ccccc3N2C(=O)C1	48*	4	52*	14	-1	4
CC1(C)CC(=O)C/C(=N/NC(=O)COc2ccc3ccccc3c2Br)C1	5	0	31*	4	4	1
COc1cc(OC)c(-c2noc(C(=O)OC(C)(C)C)c2C(=O)OC(C)(C)C)c(OC)c1	7	-2	1	-6	-16	.
OC(COc1ccccc1)CN1CCCC1 (stereo not given)	8	6	5	8	-7	.
O=C(C(=O)N1CCN(c2ccccc2)CC1)c1cn(CC(=O)N2CCCCCC2)c2ccccc12	6	1	31*	-1	-13	7
CCOC(=O)C1=C(C)NC(C)=C(C(=O)OCC)C1C(=O)OCC(N)=O	77*	-1	57*	-2	-5	-7
COc1ccc(OC)c(Nc2cc3ccccc3c(=O)[nH]2)c1	7	3	42*	-18	-9	4
C(=Nc1cccc2c(N=Cc3ccco3)cccc12)c1ccco1	82*	11	43*	7	-6	3
CC1(C)CC(OC(=O)c2ccco2)CC(C)(C)N1O	43*	-4	35*	15	-4	-6
COc1ccc2c(c1)cc(C(=O)N[C@@H](Cc1ccccc1)C(=O)O)n2C	26	-9	44*	-1	-8	-2
COc1ccc(CN2CCNC(=O)C2CC(=O)NCCc2nc(C)c(C)s2)cc1C (stereo not given)	16	-2	11	-7	-3	.
Cc1cc2ccccc2n1CCNC(=O)COc1ccccc1	41*	8	72*	2	-3	11
Cc1ccc(N2C(=O)C3NN=C(C(=O)OCc4ccccc4)C3C2=O)c(C)c1 (stereo not given)	6	-7	4	-13	1	.
Cc1c(NC(=O)C(C)OC(=O)c2cc(-c3cccc4ccccc34)nc3ccccc23)c(=O)n(-c2ccccc2)n1C (stereo not given)	75*	4	38*	17	4	3
CC(C)C[C@H](NC(=O)c1nc[nH]c1C(=O)N1CCC(C)CC1)C(=O)OCc1ccccc1	2	6	-8	1	2	.
O=C(CCN1C(=O)/C(=C/c2ccccc2)SC1=S)NC1CCS(=O)(=O)C1 (stereo not given)	0	-3	6	-1	0	.
Cc1c(Cl)cnc(NC(=O)COC(=O)CNC(=O)c2ccccc2)c1Cl	.	-1	7	-1	-2	.
SMILES	Bcl-xL primary	RTF Ca sens act	GLD-1 RNA inh	eLon inh	RTF Ca sens inh	GLD1 RNA confirm
CS(=O)(=O)Nc1ccc(C(=O)NCCSCc2c(F)cccc2Cl)cc1	2	-1	37*	-4	-4	-3
COc1cccc(OCCNc2cc(N3CCCCC3)ccc2[N+](=O)[O-])c1	4	-2	59*	-11	-3	-3
CCN1CCN(C(=O)c2cc3cc([N+](=O)[O-])ccc3oc2=O)CC1	7	-2	1	7	-2	.
N#CC(c1nc2ccccc2nc1N1CCCC1)S(=O)(=O)c1ccccc1 (stereo not given)	66*	12	40*	-2	-31	27
O=[N+]([O-])c1nn(-c2ccc3c(c2)OCCO3)n(O)c1=NCc1ccc(F)cc1	14	-10	6	3	-11	.
NC1=NC(=O)/C(=C/c2ccc(OCC(=O)O)cc2)S1	.	5	.	-4	-12	.
CCOC(=O)Cn1c(=O)c(-c2cc(Br)ccc2N)nc2ccccc21	70*	44*	37*	4	-5	50*
CN(C)c1ccc(N=Cc2ccco2)cc1	11	-6	3	-4	-2	.
COc1ccc(CC2(CO)CCN(C(C)COc3ccccc3)CC2)cc1 (stereo not given)	12	0	2	9	2	.
CC(C)CCNc1c(-c2cccs2)nc2ccccn12	75*	-1	46*	-4	-14	2
COc1ccccc1N(CC(=O)NC1CCCC1)C(=O)CCC(=O)Nc1cc(C)on1	4	-3	9	5	-1	.
Brc1ccc2nc(-c3ccco3)c(Cc3ccccc3)n2c1	.	.	.	-12	.	.
COc1cccc(C(=O)N2CCN(Cc3nc(-c4ccoc4)oc3C)CC2)c1	.	.	.	-4	.	.
O=[N+]([O-])c1ccc(Oc2ncccn2)cc1	-1	.	-2	-2	.	.
N#CCCn1cc(C=O)c(-c2cccs2)n1	-3	1	69*	6	-12	4
COc1ccc(OC)c(-c2cc(C(=O)Nc3ccccc3C(N)=O)c3ccccc3n2)c1	5	.	34*	-7	.	-2
Oc1ccccc1-c1cc(C(F)(F)F)nc(-c2ccccc2)n1	5	-4	6	-9	0	.
CCCC1NC(=O)c2cccnc2-n2c1nc1ccc(Cl)cc1c2=O (stereo not given)	.	.	.	-5	.	.
COc1ccc(S(=O)(=O)C(C#N)c2nc3ccccc3nc2N2CCCCC2)cc1 (stereo not given)	68*	0	69*	-1	-21	-2
CN1CCN(C(=S)c2ccc([N+](=O)[O-])cc2)CC1	3	-2	79*	-1	1	0
Cc1cc2ccccc2n1CCNC(=O)c1ccc(Br)o1	34*	4	36*	9	-12	11
Cc1ccccc1-n1c(SCc2c(C)noc2C)nnc1-c1ccncc1	-3	-3	0	4	-6	.
O=C1c2ccccc2C(=O)c2c1cccc2N1CCCC1	16	2	6	2	7	.
N#C/C(=C\c1ccco1)C(=O)Nc1ccc(S(N)(=O)=O)cc1	2	3	-1	-10	1	.
CS/C(=C\[N+](=O)[O-])Nc1ccc(F)cc1	4	9	-3	3	0	.
